Measurements as given in article PMC11062922 (Nature Chemical Biology, 2023).
Read-outs that look alike come from different tables or passages of the source.

Key:
Set-up in all cases: species or system human, MV4-11 + K-562 + COLO205 + SK-N-BE2 + OVCAR-8
ACAD8 = details: read-out: apparent Kd, n = 1
NEK3 = details: read-out: apparent Kd, n = 1
LIMK1 = details: read-out: apparent Kd, n = 1
ADCK3 = details: read-out: apparent Kd, n = 1
MAP2K6 = details: read-out: apparent Kd, n = 1
DDR2 = details: read-out: apparent Kd; compound concentrations: 100 nM and 1000 nM (sheet 'Samples'), CATDS: 5.5525356317498699E-2; n = 1
CDK13 = details: read-out: apparent Kd, compound concentrations: 100 nM and 1000 nM (sheet 'Samples'), n = 1
DCTPP1 = details: read-out: apparent Kd, n = 1
ILK = details: read-out: apparent Kd, n = 1
MST1R = details: read-out: apparent Kd, n = 1
RIPK3 = details: read-out: apparent Kd, compound concentrations: 100 nM and 1000 nM (sheet 'Samples'), n = 1
TAOK3 = details: read-out: apparent Kd; compound concentrations:100 nM and 1000 nM (sheet 'Samples'); n = 1
BMPR2 = details: read-out: apparent Kd, compound concentrations: 100 nM and 1000 nM (sheet 'Samples'), n = 1
VDAC3 = details: read-out: apparent Kd, n = 1
CAMK2G = details: read-out: apparent Kd; compound concentrations: 100 nM and 1000 nM (sheet 'Samples'), CATDS: 2.3496297830239501E-2; n = 1
ERN2 = details: read-out: apparent Kd; compound concentrations:100 nM and 1000 nM (sheet 'Samples'); n = 1
[1] = compound concentrations:100 nM and 1000 nM (sheet 'Samples')

**Q.** `FC(F)(F)c1ccc(-c2ncn(CCCN3CCOCC3)c2-c2ccncc2)cc1` [SB-217780] was tested. Which potency estimated from few doses (ACAD8; compound concentrations: 100 nM and 1000 nM (sheet 'Samples'), CATDS: 0.18065047008749499) did it give?
**A.** 2.21 µM

**Q.** For `CN(C)CC(O)COc1ccc(Nc2nccc(-c3cnn4nc(N5CCOCC5)ccc34)n2)cc1` (stereo not shown) [GW767488X], which potency estimated from few doses (NEK3; [1]) is on record?
**A.** 0.467 µM

**Q.** With `COc1cc(Nc2nccc(N3CCC(NC(=O)c4cccc(NC(C)=O)c4)C3)n2)cc(OC)c1OC` (stereo not shown) [GSK1379754A] as the compound, how does the potency estimated from few doses (LIMK1; compound concentrations: 100 nM and 1000 nM (sheet 'Samples'), CATDS: 8.2781561075995602E-2) read?
**A.** 1.83 µM

**Q.** Which potency estimated from few doses (ADCK3; [1]) does the source give for `CCn1c(-c2nonc2N)nc2c(C#CC(C)(C)O)nc(O[C@@H](CN)c3ccccc3)cc21.O=C(O)C(F)(F)F` [GSK1007102B] here?
**A.** 1.06 µM

**Q.** And the potency estimated from few doses (MAP2K6; [1])?
**A.** 1.69 µM

**Q.** With `CN(c1ccc(NC(=O)NCCN2CCOCC2)cc1)c1ccnc(Nc2ccc(CS(C)(=O)=O)cc2)n1.Cl` [GW830365A] as the compound, how does the potency estimated from few doses (DDR2) read?
**A.** 0.94 µM

**Q.** With `CCN(CC)Cc1ccc(Nc2nccc(-c3cnn4ncccc34)n2)cc1` [GW780056X] as the compound, how does the potency estimated from few doses (CDK13; CATDS: 1.9982527917222499E-2) read?
**A.** 1.33 µM

**Q.** With `Cc1cccc(Nc2nc(N[C@H]3CCNC3)ncc2C(N)=O)c1.Cl` [GSK2197149A] as the compound, how does the potency estimated from few doses (DCTPP1; [1]) read?
**A.** 1.15 µM

**Q.** For `CCn1c(-c2cccnc2O)nc2cnccc21` [SB-736715], which potency estimated from few doses (ILK; compound concentrations: 100 nM and 1000 nM (sheet 'Samples'), CATDS: 1.2476704483333699E-2) is on record?
**A.** 1.98 µM

**Q.** What about the potency estimated from few doses (MST1R; compound concentrations: 100 nM and 1000 nM (sheet 'Samples'), CATDS: 1.2580908946689701E-2) of the same compound?
**A.** 1.93 µM

**Q.** What about the potency estimated from few doses (RIPK3; CATDS: 1.26623913156397E-2) of the same compound?
**A.** 1.9 µM

**Q.** For `NC(=O)c1cc(-c2ccccc2)cc2c(C3CCNCC3)c[nH]c12` [GSK301362A], which potency estimated from few doses (ACAD8; [1]) is on record?
**A.** 1.75 µM

**Q.** What about the potency estimated from few doses (TAOK3) of the same compound?
**A.** 1.57 µM

**Q.** Which potency estimated from few doses (DCTPP1; compound concentrations: 100 nM and 1000 nM (sheet 'Samples'), CATDS: 5.0969349281877803E-2) does the source give for `O=C1N=C(NCc2cccs2)O/C1=C\c1ccc2ncccc2c1` [RO4624208-000] here?
**A.** 1.27 µM

**Q.** `O=C(O)C(F)(F)F.O=c1[nH]ccc2nc(N[C@@H]3CCNC3)nc(Nc3ccc4c(c3)S(=O)(=O)CC4)c12` [GSK2181306A] was tested. Which potency estimated from few doses (BMPR2; CATDS: 3.4513086619766098E-2) did it give?
**A.** 0.0687 µM

**Q.** And the potency estimated from few doses (ILK; compound concentrations: 100 nM and 1000 nM (sheet 'Samples'), CATDS: 7.7202242880441098E-3)?
**A.** 2.32 µM

**Q.** What does the source list for `COC(=O)c1cccc(NC(=O)NC2CCN(c3ccnc(Nc4cc(OC)c(OC)c(OC)c4)n3)C2)c1` (stereo not shown) [GSK1379767A]?
**A.** potency estimated from few doses (ADCK3; compound concentrations: 100 nM and 1000 nM (sheet 'Samples'), CATDS: 9.7786771136585404E-2): 1.86 µM; potency estimated from few doses (VDAC3; compound concentrations: 100 nM and 1000 nM (sheet 'Samples'), CATDS: 0.107496122866376): 1.48 µM

**Q.** For `c1ccc(-c2n[nH]cc2Nc2ccnc3ccccc23)nc1` [GW694077X], which potency estimated from few doses (DCTPP1; compound concentrations: 100 nM and 1000 nM (sheet 'Samples'), CATDS: 2.52871729428043E-2) is on record?
**A.** 1.4 µM

**Q.** Which potency estimated from few doses (CAMK2G) does the source give for `COc1cc[nH]c1/C=C1\C(=O)Nc2ccc(F)c(C#CC3(O)CCNCC3)c21.Cl` [RO0282986-001] here?
**A.** 0.154 µM

**Q.** What about the potency estimated from few doses (MAP2K6; compound concentrations: 100 nM and 1000 nM (sheet 'Samples'), CATDS: 9.6893915598830205E-3) of the same compound?
**A.** 1.5 µM

**Q.** With `c1cnn2ncc(-c3ccnc(Nc4ccc5c(c4)OCCO5)n3)c2c1` [GW806290X] as the compound, how does the potency estimated from few doses (NEK3; compound concentrations: 100 nM and 1000 nM (sheet 'Samples'), CATDS: 2.00420212482838E-2) read?
**A.** 2 µM

**Q.** With `CC(C)Oc1ccc2c(-c3ccnc(Nc4ccc(N5CCN(C)CC5)cc4)n3)cnn2n1` [GW696155X] as the compound, how does the potency estimated from few doses (LIMK1; [1]) read?
**A.** 0.576 µM

**Q.** What about the potency estimated from few doses (NEK3; [1]) of the same compound?
**A.** 0.421 µM

**Q.** `CS(=O)(=O)Nc1cccc(-c2ccc3c(NC(=O)C4CC4)n[nH]c3c2)c1` [SB-742864] was tested. Which potency estimated from few doses (ADCK3; compound concentrations: 100 nM and 1000 nM (sheet 'Samples'), CATDS: 0.16822822033669799) did it give?
**A.** 0.659 µM

**Q.** For `O=C1N=C(NCCCc2ccccc2)S/C1=C\c1ccc2ncccc2c1` [RO4493941-000], which potency estimated from few doses (ADCK3; compound concentrations: 100 nM and 1000 nM (sheet 'Samples'), CATDS: 7.1008465963160003E-2) is on record?
**A.** 0.94 µM

**Q.** Which potency estimated from few doses (ACAD8; compound concentrations: 100 nM and 1000 nM (sheet 'Samples'), CATDS: 9.2281876473195495E-2) does the source give for `COc1ccc(-c2cc3c(N)ncnc3o2)cc1` [GW642138X] here?
**A.** 2.17 µM

**Q.** And the potency estimated from few doses (VDAC3; compound concentrations: 100 nM and 1000 nM (sheet 'Samples'), CATDS: 9.45617395095774E-2)?
**A.** 2.06 µM

**Q.** How did the potency estimated from few doses (CDK13; CATDS: 1.7118564959648301E-2) turn out when `NS(=O)(=O)c1ccc(NC=C2C(=O)Nc3ccc4ncsc4c32)cc1` [GW589933X] was run?
**A.** 1.7 µM

**Q.** What does the source list for `Cc1occc1-c1nc(N)c(OC[C@@H](N)Cc2c[nH]c3ccccc23)cc1-c1cc2c(C)n[nH]c2cn1` [GSK1660450B]?
**A.** potency estimated from few doses (TAOK3): 0.076 µM; potency estimated from few doses (VDAC3; [1]): 0.102 µM

**Q.** For `Nc1nc(-c2ccc3c(N)n[nH]c3c2)cc(N2CCCC(NC(=O)c3ccccc3)C2)n1` (stereo not shown) [GSK2286775B], which potency estimated from few doses (ERN2) is on record?
**A.** 1.58 µM

**Q.** What about the potency estimated from few doses (ILK; [1]) of the same compound?
**A.** 1.79 µM

**Q.** And the potency estimated from few doses (MST1R; [1])?
**A.** 2.25 µM

**Q.** For `CC(C)N1CC(=O)N(C)c2cnc(Nc3cccc(S(=O)(=O)CCN4CCOCC4)c3)nc21` [BI00009348], which potency estimated from few doses (BMPR2; CATDS: 7.5564324360796103E-2) is on record?
**A.** 0.646 µM

**Q.** For `O=C(Nc1n[nH]c2nc(-c3ccccc3O)ccc12)C1CC1` [SB-711880], which potency estimated from few doses (MAP2K6; [1]) is on record?
**A.** 1.81 µM

**Q.** With `Cl.Oc1cccc(Nc2ccnc3cc(-c4ccncc4)ccc23)c1` [GW494601A] as the compound, how does the potency estimated from few doses (RIPK3; CATDS: 6.8751849319998101E-2) read?
**A.** 0.0215 µM
